Data from the supplement of paper PMC6089552.
Among all 3,200 compounds or so, about 300 (9.4%) showed activity. This is one part of a sample in which actives are shown more often than they occur. Values without a mark were called inactive.

Test system: A673/TR/shEF
Assay: cell viability (LOESS-normalised, relative to median of negative controls) (log2 ratio); higher = more viable cells (less compound effect), active = hit call of the paper (over 3 MAD below the median)
Details: treatment time: 72 h
In short: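 For three days, A673/TR/shEF Ewing sarcoma cells in 384-well plates (1,500 per well) were treated with library compounds at two or more concentrations or with DMSO controls, after doxycycline had been added or withheld 24 h beforehand to induce EWS-FLI1 shRNA knockdown. Viability was read by CellTiter-Glo luminescence on an Envision reader. The data were LOESS-corrected per plate, divided by the median of negative controls and log2-transformed.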

[1] = 0.103 µM, library screen: screen3, EWS-FLI1 expression: high (no doxycycline)
[2] = 0.103 µM, library screen: screen3, EWS-FLI1 expression: low (doxycycline-induced shRNA knockdown)
[3] = 0.308 µM, library screen: screen3, EWS-FLI1 expression: high (no doxycycline)
[4] = 0.308 µM, library screen: screen3, EWS-FLI1 expression: low (doxycycline-induced shRNA knockdown)
[5] = 0.926 µM, library screen: screen3, EWS-FLI1 expression: high (no doxycycline)
[6] = 0.926 µM, library screen: screen3, EWS-FLI1 expression: low (doxycycline-induced shRNA knockdown)
[7] = 2.8 µM, library screen: screen3, EWS-FLI1 expression: high (no doxycycline)
[8] = 2.8 µM, library screen: screen3, EWS-FLI1 expression: low (doxycycline-induced shRNA knockdown)
[9] = 8.3 µM, library screen: screen3, EWS-FLI1 expression: high (no doxycycline)
[10] = 8.3 µM, library screen: screen3, EWS-FLI1 expression: low (doxycycline-induced shRNA knockdown)
[11] = 25 µM, library screen: screen3, EWS-FLI1 expression: high (no doxycycline)
[12] = 25 µM, library screen: screen3, EWS-FLI1 expression: low (doxycycline-induced shRNA knockdown)
[13] = 0.25 µM, library screen: screen1, EWS-FLI1 expression: high (no doxycycline)
[14] = 0.25 µM, library screen: screen1, EWS-FLI1 expression: low (doxycycline-induced shRNA knockdown)
[15] = 0.25 µM, library screen: screen2, EWS-FLI1 expression: high (no doxycycline)
[16] = 0.25 µM, library screen: screen2, EWS-FLI1 expression: low (doxycycline-induced shRNA knockdown)
[17] = 2.5 µM, library screen: screen1, EWS-FLI1 expression: high (no doxycycline)
[18] = 2.5 µM, library screen: screen1, EWS-FLI1 expression: low (doxycycline-induced shRNA knockdown)
[19] = 2.5 µM, library screen: screen2, EWS-FLI1 expression: high (no doxycycline)
[20] = 2.5 µM, library screen: screen2, EWS-FLI1 expression: low (doxycycline-induced shRNA knockdown)

CO[C@@H](C(=O)N1Cc2[nH]nc(NC(=O)c3ccc(N4CCN(C)CC4)cc3)c2C1)c1ccccc1
cell viability (log2) [1]: -0.25 (active)
cell viability (log2) [2]: 0.0472
cell viability (log2) [3]: -0.418 (active)
cell viability (log2) [4]: -0.0579
cell viability (log2) [5]: -0.596 (active)
cell viability (log2) [6]: -0.134 (active)
cell viability (log2) [7]: -0.679 (active)
cell viability (log2) [8]: -0.355 (active)
cell viability (log2) [9]: -0.794 (active)
cell viability (log2) [10]: -0.46 (active)
cell viability (log2) [11]: -1.13 (active)
cell viability (log2) [12]: -1.21 (active)

Cc1ccc(C(=O)Nc2ccc(S(=O)(=O)O)c3cc(S(=O)(=O)O)cc(S(=O)(=O)O)c23)cc1NC(=O)c1cccc(NC(=O)Nc2cccc(C(=O)Nc3cc(C(=O)Nc4ccc(S(=O)(=O)O)c5cc(S(=O)(=O)O)cc(S(=O)(=O)O)c45)ccc3C)c2)c1
cell viability (log2) [13]: 0.152
cell viability (log2) [14]: 0.0138
cell viability (log2) [15]: -2.98 (active)
cell viability (log2) [16]: -2.91 (active)
cell viability (log2) [17]: 0.0749
cell viability (log2) [18]: 0.0704
cell viability (log2) [19]: -3.46 (active)
cell viability (log2) [20]: -3.2 (active)

O=C(Nc1cccc(C(=O)Nc2ccc(S(=O)(=O)O)c3cc(S(=O)(=O)O)cc(S(=O)(=O)O)c23)c1)Nc1cccc(C(=O)Nc2ccc(S(=O)(=O)O)c3cc(S(=O)(=O)O)cc(S(=O)(=O)O)c23)c1
cell viability (log2) [15]: 0.11
cell viability (log2) [16]: 0.117
cell viability (log2) [19]: 0.167
cell viability (log2) [20]: 0.0855

O=C(Nc1cc(C(=O)Nc2ccc(S(=O)(=O)O)c(S(=O)(=O)O)c2)cc(C(=O)Nc2ccc(S(=O)(=O)O)c(S(=O)(=O)O)c2)c1)Nc1cc(C(=O)Nc2ccc(S(=O)(=O)O)c(S(=O)(=O)O)c2)cc(C(=O)Nc2ccc(S(=O)(=O)O)c(S(=O)(=O)O)c2)c1
cell viability (log2) [15]: 0.215
cell viability (log2) [16]: 0.101
cell viability (log2) [19]: 0.0469
cell viability (log2) [20]: 0.125

OCCN(C(=S)Nc1ccc2nccnc2c1)c1ccccc1
cell viability (log2) [13]: 0.0686
cell viability (log2) [14]: 0.0667
cell viability (log2) [17]: 0.0818
cell viability (log2) [18]: 0.102

CC12CCC3c4ccc(OC(=O)c5ccccc5)cc4CCC3C1CCC2=O (stereo unspecified)
cell viability (log2) [13]: -0.000312
cell viability (log2) [14]: 0.0356
cell viability (log2) [17]: 0.0819
cell viability (log2) [18]: 0.000425

Cc1cc(OC(=O)c2c(C)cc(O)cc2O)cc(O)c1C(=O)O
cell viability (log2) [13]: 0.0848
cell viability (log2) [14]: -0.00358
cell viability (log2) [17]: 0.0665
cell viability (log2) [18]: 0.0394

CCCCC1C(=O)N(c2ccccc2)N(c2ccccc2)C1=O
cell viability (log2) [1]: 0.0537
cell viability (log2) [2]: 0.0214
cell viability (log2) [13]: 0.128
cell viability (log2) [14]: 0.109
cell viability (log2) [15]: 0.0899
cell viability (log2) [16]: 0.0435
cell viability (log2) [3]: 0.172
cell viability (log2) [4]: 0.159
cell viability (log2) [5]: 0.0763
cell viability (log2) [6]: 0.0956
cell viability (log2) [17]: 0.118
cell viability (log2) [18]: 0.1
cell viability (log2) [19]: 0.084
cell viability (log2) [20]: 0.0326
cell viability (log2) [7]: 0.137
cell viability (log2) [8]: 0.112
cell viability (log2) [9]: 0.169
cell viability (log2) [10]: 0.123
cell viability (log2) [11]: 0.117
cell viability (log2) [12]: 0.141

O=C1C(CC[S+]([O-])c2ccccc2)C(=O)N(c2ccccc2)N1c1ccccc1 (stereo unspecified)
cell viability (log2) [13]: 0.123
cell viability (log2) [14]: 0.158
cell viability (log2) [17]: 0.184
cell viability (log2) [18]: 0.139

CCCCC1C(=O)N(c2ccccc2)N(c2ccc(O)cc2)C1=O (stereo unspecified)
cell viability (log2) [13]: 0.139
cell viability (log2) [14]: 0.0945
cell viability (log2) [17]: -0.129 (active)
cell viability (log2) [18]: 0.2

COc1cccc(CN2CCN(Cc3c[nH]c4ccccc34)CC2)c1
cell viability (log2) [13]: 0.11
cell viability (log2) [14]: 0.105
cell viability (log2) [17]: 0.138
cell viability (log2) [18]: 0.0572

NC[C@H](O)c1ccc(O)c(O)c1
cell viability (log2) [13]: 0.152
cell viability (log2) [14]: -0.0124
cell viability (log2) [15]: 0.069
cell viability (log2) [16]: 0.102
cell viability (log2) [17]: 0.127
cell viability (log2) [18]: 0.154
cell viability (log2) [19]: 0.0755
cell viability (log2) [20]: 0.101

CNC[C@H](O)c1ccc(O)c(O)c1
cell viability (log2) [1]: 0.00528
cell viability (log2) [2]: 0.0495
cell viability (log2) [13]: 0.106
cell viability (log2) [14]: 0.0509
cell viability (log2) [15]: 0.169
cell viability (log2) [16]: 0.0474
cell viability (log2) [3]: 0.079
cell viability (log2) [4]: 0.091
cell viability (log2) [5]: 0.0631
cell viability (log2) [6]: 0.0893
cell viability (log2) [17]: 0.183
cell viability (log2) [18]: 0.209
cell viability (log2) [19]: 0.122
cell viability (log2) [20]: 0.099
cell viability (log2) [7]: 0.0488
cell viability (log2) [8]: 0.0524
cell viability (log2) [9]: -0.00361
cell viability (log2) [10]: 0.0638
cell viability (log2) [11]: 0.098
cell viability (log2) [12]: 0.00995

NCC(O)c1ccc(O)c(O)c1 (stereo unspecified)
cell viability (log2) [15]: -0.177 (active)
cell viability (log2) [16]: 0.0558
cell viability (log2) [19]: 0.0351
cell viability (log2) [20]: -0.00208

CS(=O)(=O)CCCCN=C=S
cell viability (log2) [13]: 0.17
cell viability (log2) [14]: 0.115
cell viability (log2) [17]: 0.227
cell viability (log2) [18]: 0.0923

NS(O)(O)Cc1noc2ccccc12
cell viability (log2) [15]: 0.153
cell viability (log2) [16]: 0.0786
cell viability (log2) [19]: 0.183
cell viability (log2) [20]: 0.124

CC1CN(C(=O)c2cc(-c3ccccc3)nc3ccccc23)CC(C)O1 (stereo unspecified)
cell viability (log2) [13]: -2.9 (active)
cell viability (log2) [14]: -2.55 (active)
cell viability (log2) [17]: 0.0982
cell viability (log2) [18]: 0.0382

O=C(c1cc(-c2ccccc2)nc2ccccc12)N1CCCC1
cell viability (log2) [13]: 0.0657
cell viability (log2) [14]: 0.0915
cell viability (log2) [17]: 0.129
cell viability (log2) [18]: -0.0754

O=C(c1cc(-c2ccccc2)nc2ccccc12)N1CCN(c2ccccc2)CC1
cell viability (log2) [13]: 0.112
cell viability (log2) [14]: 0.0402
cell viability (log2) [17]: 0.113
cell viability (log2) [18]: 0.188

Cc1cccc(C)c1OCC(N)C(C)C (stereo unspecified)
cell viability (log2) [15]: 0.0355
cell viability (log2) [16]: -0.033
cell viability (log2) [19]: 0.0196
cell viability (log2) [20]: 0.00962

COc1cccc2c1CCC1CC(=O)CC[C@]21C (stereo partly specified)
cell viability (log2) [13]: 0.0982
cell viability (log2) [14]: 0.0827
cell viability (log2) [17]: 0.058
cell viability (log2) [18]: 0.11

OC[C@@H](O)[C@@H](O)C(O)[C@H](O)[C@@H](O)CO (stereo partly specified)
cell viability (log2) [13]: 0.0348
cell viability (log2) [14]: 0.0046
cell viability (log2) [17]: 0.138
cell viability (log2) [18]: 0.018
